# Source: PubChem (National Center for Advancing Translational Sciences (NCATS))
# Sfp inh: inhibitors of Bacillus subtilis Sfp phosphopantetheinyl transferase | Biochemical Sfp PPTase activity, qHTS | Potency, µM, for the others: largest response in the series, negative = inhibition, usual class: inhibitors | 310,000 tested, 3.5% active | AID 1490;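 further: the enzyme is Sfp with the accession as filed and its product quenches rhodamine fluorescence; 0% = enzyme reaction without inhibitor and -100% = no enzyme wells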
#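 Fluorescence-quenching assay: 15 nM Sfp-PPTase preincubated 15 min at room temperature with compound, then 5 uM rhodamine-CoA and 12.5 uM BHQ-2-labelled YbbR peptide added. Fluorescence (ex 525/em 598 nm) read at start and after 30 min; difference gives rate.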
# G9a block: blocks human histone lysine methyltransferase G9a; Q96KQ7; G9a H3K9 monomethylation, AlphaScreen, 2 h; Potency, µM (top dose mostly 102 µM), inactives show at the top dose activity, negative = inhibition, hits mostly inhibitors; 350,000 tested, 8.8% active; further: on the % scale 0 is the no-effect control and ±100 the full control effect; nearly all actives have a fitted effect of over 75% in size
# Target sequence (Q96KQ7 913-1193 limits assumed): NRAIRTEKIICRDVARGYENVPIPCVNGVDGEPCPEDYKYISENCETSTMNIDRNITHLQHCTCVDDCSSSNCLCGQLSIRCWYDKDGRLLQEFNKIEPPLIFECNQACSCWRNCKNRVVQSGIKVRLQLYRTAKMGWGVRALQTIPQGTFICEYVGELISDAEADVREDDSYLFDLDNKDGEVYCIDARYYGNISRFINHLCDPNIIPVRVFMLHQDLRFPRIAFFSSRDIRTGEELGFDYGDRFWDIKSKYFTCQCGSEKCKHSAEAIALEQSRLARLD
#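 Enzyme 20 nM + cpd, 15 min RT; add b-H3K9 pep 500 nM / SAM 20 uM; 2 h RT; anti-H3K9me1 Ab 0.5 ug/mL + SA donor / anti-rabbit acceptor beads 20 ug/mL each, 10 min; AlphaScreen read.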
# BAZ2B inh: BAZ2B (human) inhibition. AlphaScreen BAZ2B-H3K14Ac peptide displacement. Potency, µM (highest dose often 114 µM), for the others: at the highest dose activity change, negative = inhibition, usual class: inhibitors. 360,000 tested, 4.4% active; further: on the % scale 0 is the no-effect control and ±100 the full control effect; nearly all actives have a fitted effect of over 60% in size
#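 Multi-concentration screen (max 110 uM) measuring displacement of acetylated histone H3 peptide from BAZ2B by AlphaScreen, using 50 nM protein, 50 nM peptide and 10 ug/mL streptavidin donor plus Ni-chelate acceptor beads.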
# HP1b chromo inh: HP1-beta chromodomain-methylated histone interaction inhibition; AlphaScreen HP1-beta / biotin-H3K9me3 peptide binding; 390,000 tested, 0.56% active; Potency, µM (series often up to 114 µM), for inactives: top-dose activity change, negative = inhibition, actives largely listed as inhibitors; P83916; further: nearly all actives have a fitted effect of over 70% in size
# Target sequence (P83916 whole entry, looked up): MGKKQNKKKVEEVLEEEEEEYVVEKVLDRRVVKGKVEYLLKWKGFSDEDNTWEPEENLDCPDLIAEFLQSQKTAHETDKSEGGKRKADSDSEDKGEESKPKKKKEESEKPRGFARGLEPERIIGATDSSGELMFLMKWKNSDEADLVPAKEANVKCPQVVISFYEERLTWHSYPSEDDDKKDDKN
#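 HP1-beta protein (50 nM final) preincubated 30 min at room temperature with biotinylated H3(1-18)K9me3 peptide (50 nM) in PBS pH 7.4, 0.01% Tween-20, then compound added for 30 min. AlphaScreen streptavidin donor/nickel chelate acceptor beads (10 ug/mL final), 30 min dark, luminescence read.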
# JMJD2A Tudor inh: inhibitors of human JMJD2A Tudor domain | O75164 | AlphaScreen JMJD2A-Tudor / H3K4me3 peptide binding | Potency, µM (titrated, usually from 114 µM), inactives show at the top dose activity change, negative = inhibition, most hits filed as inhibitors | 390,000 tested, 4.4% active; further: on the % scale 0 is the no-effect control and ±100 the full control effect; nearly all actives have a fitted effect of over 50% in size
# L3MBTL1 inh: L3MBTL1 (human) inhibition; Q9Y468; AlphaScreen L3MBTL1–H3K9me1 peptide binding; Potency, µM (top dose mostly 57.1 µM), for the others: at the highest dose activity, negative = inhibition, most hits filed as inhibitors; 230,000 tested, 0.66% active; AID 485360; further: on the % scale 0 is the no-effect control and ±100 the full control effect; nearly all actives have a fitted effect of over 60% in size
#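 AlphaScreen proximity signal between nickel-chelate acceptor and streptavidin donor beads (final 10 ug/mL) reports binding of 50 nM L3MBTL1 to 75 nM biotin-H3 K9me1 peptide; complex incubated with compounds 30 min at room temperature; cefsulodin titration as control.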
# The depositor's hits bear a star; ? = inconclusive; / = no result shown; [ ] = another dose, or the depositor's remark. The list is not random: actives were taken first. Their share in the collection is about 12%. The call rests on the fitted dose curve; in most records, active means well fitted curve in the direction sought with a large enough effect; inconclusive means small, poorly fitted or top-dose-only effect, or another doubt; inactive means no such curve, though single readings can be large; an effect the other way counts as inactive or inconclusive. Potency means the concentration at half of the fitted maximal effect.
SMILES,Sfp inh,G9a block,BAZ2B inh,HP1b chromo inh,JMJD2A Tudor inh,L3MBTL1 inh
COc1ccc(NC(=O)CN(C)C(=O)c2cc(-c3ccc(Cl)cc3)nc3ccccc23)cc1,/,?,-22.1%,18.2%,-27.6%,-6.1%
CCc1cc(=O)oc2cc3occ(-c4ccc(OC)c(F)c4)c3cc12,20µM*,-1.2%[59 µM],-35.0%,15.7%,-34.9%,10.4%
O=c1c2ccccc2nc(COc2ccccc2)n1/N=C/c1cc([N+](=O)[O-])ccc1O,7.3%,-6.3%,-3.9%,13.0%,-27.5%,-11.1%
CCOC(=O)c1ccccc1NC(=O)N1CC(C)Oc2ccc(C)cc21 (stereo unspecified),/,-30.1%[59 µM],1.0%,7.3%,-18.8%,/
CCC1=C2CC[C@H]3C(=O)N(CC(=O)OC)C(=O)[C@H]3[C@H]2[C@@]2(C)C(=O)N(CC3CC3)C(=O)N2C1=O,50.1µM*,/,/,/,/,/
CNc1nc(-c2c(C)[nH]c3ccc(OC)cc23)cs1,-5.3%,39.8µM*,50.1µM*,-2.6%,?,/
CC(=O)Oc1ccc(/C=N/NS(=O)(=O)c2ccc(C)cc2)c(OC(C)=O)c1,5.1%,39.8µM*,-22.4%,28.6%,-19.7%,-1.6%
O=C1C(NS(=O)(=O)c2cccs2)=C(N2CCOCC2)C(=O)c2ccccc21,1.4%,39.8µM*,39.8µM*,?,?,-14.6%
CN(C)CCCNCCCNC(=O)c1ccccn1,-5.9%,?,-2.0%,7.4%,4.6%[11.4 µM],-8.9%
CCOC(=O)c1ccc(-c2ccc3ncnc(NCc4cccs4)c3c2)o1,/,/,/,/,-15.6%,/
O=C(COC(=O)CCc1nc2ccccc2s1)NC(=O)NCc1ccco1,-24.8%,-1.4%,50.1µM*,-9.5%,-33.0%,/
CC(C)CNC(=S)N(CCN(C)C)Cc1cc2cc3c(cc2[nH]c1=O)OCO3,7.8%,-4.6%,5.6%,32.1%,-4.1%,-4.9%
NS(=O)(=O)c1ccc(Nc2nc(-c3ccc(O)cc3)cs2)cc1,-23.7%,?,-35.1%,-10.0%,?,/
CCOC(=O)c1cc(C)nc(SC)c1C#N,79.4µM*,50.1µM*,-1.5%,67.3%,12.2%,-27.3%
COc1ccc(/C=C2\C(=O)ON=C2c2ccccc2)cc1,39.8µM*,39.8µM*,?,-7.4%,35.5µM*,/
N#CCCN(Cc1cccnc1)C(=S)NC(=O)c1ccc(S(=O)(=O)N2CCCC2)cc1,1.7%,28.2µM*,-0.7%,20.2%,-4.5%,-0.5%
COc1ccc(Cl)cc1NC(=O)CN(c1cc(C)cc(C)c1)S(=O)(=O)c1c(C)n[nH]c1C,/,7.6%[59 µM],/,31.3%,-20.0%,/
O=C(Nc1ccccc1)c1ccc(Br)o1,3.8%,?,-19.6%,8.1%,-27.1%,1.9%
Cc1nc(CCNC(=O)CC2C(=O)NCCN2Cc2ccccc2F)sc1C (stereo unspecified),-8.4%,44.7µM*,-13.7%,-2.9%,1.4%,-2.8%
O=C1C(NS(=O)(=O)c2ccccc2)=C(N2CCN(c3ccc(F)cc3)CC2)C(=O)c2ccccc21,10.5%,5.62µM*,3.98µM*,10µM*,?,?
O=C(Nc1cc(Cl)cc(Cl)c1)N1CCCC1,5.4%,/,2.8%,30.2%,8.5%,2.4%
O=C(NCCc1nc2ccccc2n1Cc1ccc(F)cc1)c1ccco1,/,-4.3%[59 µM],-7.5%,24.2%,-15.6%,/
COc1ccc(/C(C)=N/NC(=O)c2nnn(-c3nonc3N)c2-c2cccs2)cc1,16.1%,46.3%,0.2%,27.3%,-6.8%,/
CCOc1ccc2nc(N3C(=O)C(O)=C(C(=O)c4ccco4)C3c3ccco3)sc2c1 (stereo unspecified),/,?,50.1µM*,-16.7%,39.8µM*,?
CC(=O)c1cc(NC(=O)c2ccc(Cl)cc2)c(=O)oc1/C=C/N(C)C,56.2µM*,?,-10.7%,30.8%,0.6%[57.1 µM],-10.1%
SMILES,Sfp inh,G9a block,BAZ2B inh,HP1b chromo inh,JMJD2A Tudor inh,L3MBTL1 inh
O=C(NC(=S)N1CCN(C/C=C/c2ccccc2)CC1)c1ccc(Cl)nc1,23.9%,/,?,53.1%,-31.4%,-1.8%
CN1CCC(=O)N([C@H](CO)c2ccccc2)CC1,14.5%,44.7µM*,-26.9%,51.7%,-20.0%,1.5%
Cc1ccccc1OCC(=O)OC(C)C(=O)NC1CCCC1 (stereo unspecified),/,-12.5%[12.7 µM],0.5%,32.5%,-12.5%,-5.0%
Cc1n[nH]c(=S)n1-c1cccc(Cl)c1,?,3.98µM*,-3.7%,21.7%,7.94µM*,-3.1%
Cc1ccc(Nc2ccc(S(=O)(=O)N3CCOCC3)cc2[N+](=O)[O-])c(C)c1,-11.7%,35.5µM*,10µM*,?,?,?
CCN(CC(=O)Nc1c(F)cccc1F)C(=O)CCc1nc2sc3c(c2c(=O)[nH]1)CCCC3,/,1.6%[0.501 µM],50.1µM*,-12.3%,?,?
CC(=O)N1CCN(CC(C)(C)NS(=O)(=O)c2ccccc2)CC1,/,/,/,24.5%,-3.7%,3.1%
Cc1ccc(NC(=S)N(N)CCO)cc1,?,44.7µM*,79.4µM*,17.2%,?,-26.8%
CCOC(=O)c1sc(NCCNc2nc(C)c(C(=O)OCC)s2)nc1C,0.3%,50.1µM*,-12.3%,7.7%,50.1µM*,5.1%
C1=CCC(CN2CCN(C3CCCCCC3)CC2)CC1 (stereo unspecified),?,7.94µM*,44.7µM*,?,1µM*,/
O=c1c2cc3c(cc2n(Cc2ccccc2)c(=O)n1Cc1nc(-c2ccccc2)no1)OCO3,/,1.0%[59 µM],2.1%,49.9%,2.8%,/
CCCNC(=O)c1cnc(Sc2ncc(C(F)(F)F)cc2Cl)n1C,15.5%,17.8%,50.1µM*,22.0%,-2.5%,/
CCCc1nc2nc(C)c(NS(=O)(=O)c3ccc([N+](=O)[O-])cc3)c(=O)n2[nH]1,-8.4%,79.4µM*,5.8%,52.5%,-4.9%,/
Cc1ccc(OCCCNC2CCCC2)cc1,6.5%,12.6µM*,?,-19.5%,22.4µM*,7.8%
CC12CCC=CC1C(c1cccc([N+](=O)[O-])c1)N(Cc1ccccc1)C2=O (stereo unspecified),-20.2%,/,/,-6.9%,?,/
CC1CCN(C(=O)CSc2nc3ccccc3nc2Cc2ccccc2)CC1,/,17.9%[59 µM],23.3%,53.1%[57 µM],22.4%,/
Cc1ccc(O)c(N=Cc2cccs2)c1,-26.5%,-19.0%[59 µM],-34.0%,37.4%,2.1%,-3.2%
CC1CCc2nc(-c3cc4ccc(O)cc4oc3=O)sc2C1 (stereo unspecified),/,/,/,29.0%[57 µM],34.6%[57.1 µM],/
CN(CCc1ccc(Cl)c(Cl)c1)CC(O)COc1ccc(NS(C)(=O)=O)cc1 (stereo unspecified),28.1%,-0.1%[59 µM],/,/,/,/
CCOC(=O)COc1ccc(C2NC(C(=O)O)CS2)cc1 (stereo unspecified),44.7µM*,?,56.2µM*,?,7.94µM*,12.2%[11.4 µM]
COc1ccc(Cl)cc1-c1n[nH]c(=S)n1C,-2.4%,7.94µM*,23.6%,21.6%,6.31µM*,/
CN(CC(=O)Nc1ccc(N2CCOCC2)cc1)C(=O)c1cccc(Cl)c1Cl,/,?,-29.4%,21.4%,-11.7%,10.6%
